# Assay outcomes as filed in PubChem BioAssay.
# Rows were chosen to be rich in hits. Some 3.9% of all compounds tested hit in one or more screens of this group.
# Anthrax LF inh2 – inhibitors of Bacillus anthracis lethal factor protease | multiplex microsphere protease cleavage assay, LF | AID 588501 | inhibition, % at 10 µM | 0.12% of 360,000 active; also: plate controls were buffer without enzyme for full effect and enzyme alone for no effect
# Autofluor counter – counter-screen for toxin protease inhibitors: compound fluorescence | compound autofluorescence counterscreen, microsphere flow cytometry; stronger effect = higher value | fluorescence intensity (no concentration beside the values) | AID 624483 | 3.1% of 360,000 active; in the data active = fluorescence intensity above about 16000; inconclusive = no clear call, values can overlap the other calls
# BoNT A protease – BoNT A light chain protease inhibition | 0.17% of 360,000 active | inhibition, % at 10 µM | multiplex microsphere protease substrate cleavage, flow cytometry; also: plate controls were buffer without enzyme for full effect and enzyme alone for no effect
# BoNT-F LC inh – BoNT F light chain protease inhibition | 0.22% of 360,000 active | Multiplex microsphere protease cleavage assay, flow cytometry | inhibition, % at 10 µM; in the data active = inhibition above about 35%, passing the limit was not always enough; inconclusive = no clear call, values can overlap the other calls; also: plate controls were buffer without enzyme for full effect and enzyme alone for no effect
# SARS 3CLpro inh – SARS-CoV 3CLpro protease inhibition | inhibition, % at 6 µM | recombinant SARS-CoV 3CLpro, quenched FRET peptide cleavage | 0.14% of 290,000 active; in the data active = inhibition above about 12%
# CCHFV vOTU inh – CCHFV vOTU protease inhibition. Pep-AMC fluorescence. 0.55% of 370,000 active. inhibition, % at 11.5 µM; in the data active = inhibition above about 30%; also: 0% = vehicle wells with enzyme and 100% = no enzyme wells
# Numbers without * were called inactive; u = inconclusive; x = no result given. Rule as the data show it, unless noted: active = inhibition above about 30%; inconclusive = no clear call, values can overlap the other calls; inactive = below that.
SMILES,Anthrax LF inh2,Autofluor counter,BoNT A protease,BoNT-F LC inh,SARS 3CLpro inh,CCHFV vOTU inh
c1ccc(-c2nnc3sc(-c4ccncc4)nn23)cc1,-2,9878,0,-4,4,2
O[C@H](COc1cc(F)cc(F)c1)CN1CCC(C(O)(c2ccccc2)c2ccccc2)CC1,x,x,x,x,x,-2
COc1ccc(C)cc1NC(=O)COC(C)=O,-2,16638*,0,-2,4,4
Cc1ccc(-c2nnc(Nc3ccccc3)c3ccccc23)cc1S(=O)(=O)NCC1CCCO1 (stereo unspecified),-1,21430*,3,3,-9,9
O=c1[nH]c(CN2CCN(c3ccc([N+](=O)[O-])cc3)CC2)nc2ccsc12,-2,2161,0,-10,0,4
CCOc1cccc(-c2nnc(SCC(=O)Nc3cc(OC)cc(OC)c3)n2N)c1,-2,22656*,u,-3,1,1
Cc1cc(C)nc(N2CCCC(C(=O)NC(C)CCc3ccco3)C2)n1 (stereo unspecified),-2,23504*,u,-2,1,-5
O=C(c1cccs1)N(C(=O)c1cccs1)c1ccc(Br)cn1,0,22230*,2,1,-1,2
CC(=NCCN1CCOCC1)c1c(O)n(-c2ccccc2C)c(=O)[nH]c1=O,0,23519*,-2,-2,8,0
CCCCOc1ccc(C(=O)NC2CCCCN(CCC)C2=O)cc1 (stereo unspecified),x,x,x,x,x,-8
S=C(NCC1CCCCC1)OC1CCC12CCC(c1ccccc1)CC2 (stereo unspecified),x,x,x,x,x,10
CCOC(=O)N1CCC(Nc2c(Nc3cccc(CC)c3)c(=O)c2=O)CC1,-12,18932*,2,-2,4,11
CC(=O)Nc1ccc(NC2=C(Cl)C(=O)c3ccccc3C2=O)cc1,x,x,x,x,6,2
O=C1c2cccc3c([N+](=O)[O-])ccc(c23)C(=O)N1c1ccc(Cl)cn1,1,20167*,0,-2,2,-1
CC(=O)Oc1ccc(NC(=O)C2CCCCC2)c(C(=O)O)c1,-3,20737*,5,4,-6,5
CCOC(=O)c1cnc(SCC(=O)c2ccccc2)nc1N,0,24281*,-1,-4,-9,-4
Cc1cc(C)c2c(c1)-c1cc(C)nn1C(c1ccc3c(c1)OCO3)N2 (stereo unspecified),0,24496*,u,-9,2,-10
CC(NC(=O)CCC(=O)N1CCCCCC1)c1ccccc1 (stereo unspecified),-2,4180,1,36*,-5,5
C[C@@H]1NS(=O)(=O)c2c(F)cccc2O[C@@H]1c1ccccc1,x,x,x,x,x,8
Cc1nc2ccccn2c1C(=O)N/N=C/c1cc(C)n(-c2ccc(Br)cc2)c1C,-6,23974*,-4,-8,0,2
Cc1ccc(Cl)cc1N1CCN(S(=O)(=O)c2c(C)[nH]c(=O)[nH]c2=O)CC1,0,19342*,u,1,1,11
CCOc1cccc(/C=N\NC(=O)Cc2cccs2)c1O,x,x,x,x,x,3
FC(F)(F)c1cc(C(F)(F)F)c2ccc(N3CCN(c4ccc(Cl)cc4)CC3)nc2n1,-2,21584*,3,4,-3,3
CCC(NC(=O)CCCN1C(=O)COc2ccc(C)cc21)c1ccccc1 (stereo unspecified),x,x,x,x,x,3
S=C(Nc1ccc(Cl)cc1)OC1CCC12CCC(c1ccccc1)CC2 (stereo unspecified),x,x,x,x,x,12
SMILES,Anthrax LF inh2,Autofluor counter,BoNT A protease,BoNT-F LC inh,SARS 3CLpro inh,CCHFV vOTU inh
O=c1c2ccccc2sn1-c1nccs1,-4,4744,102*,20,-2,0
Cc1cc(C)n(C(=O)c2ccc(C)c(S(=O)(=O)N3CCCCC3)c2)n1,0,16992*,-2,0,1,10
Cc1csc(NC(=O)CSc2nc3ccccc3c(=O)[nH]2)n1,16,10517,0,8,4,-11
COc1ccc(N2CCN(C(CNC(=O)C(=O)NCc3cccs3)c3ccco3)CC2)cc1 (stereo unspecified),4,6683,-1,-16,4,12
O=C(c1ccco1)N(CCC(c1ccccc1)c1ccco1)Cc1ccc(F)cc1 (stereo unspecified),-2,16623*,0,0,7,x
CC(C)OC(=O)c1cc(C(=O)c2cc(F)ccc2O)coc1=N,-2,16808*,0,-1,-5,-8
O=C(CSc1nc2c(c(=O)[nH]1)CCCC2)N1CCOCC1,x,x,x,x,x,-1
CC1(C(=O)Nc2c(F)c(F)c(F)c(F)c2F)CC1(Br)Br (stereo unspecified),31*,4037,2,u,4,-5
COc1ccc(C(C)=O)cc1CSc1nnc(C)n1-c1ccccc1,2,7580,2,10,4,-5
